# Source: PubChem BioAssay (National Center for Advancing Translational Sciences (NCATS))
# The list is not random: actives were taken first. Their share in the collection is about 6.2%.
# Gal4-VP16 FLuc = inhibits Gal4-VP16 luciferase reporter, ROR gamma counter-screen | 310,000 tested, 3.5% active | AID 2546 | Potency, µM (doses to about 53.6 µM), for the others: at the top dose activity, negative = inhibition, usual class: inhibitors | Drosophila S2 Gal4-VP16 UAS-luciferase, luminescence, 20 h;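 also: Gal4-VP16 expression switched on by copper sulfate through the metallothionein promoter; nearly all actives have a fitted effect of over 50% in size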
# Luc counter = blocks Kinase-Glo luciferase, a counter-screen artifact; Q27757; Kinase-Glo luciferase, ATP luminescence, 8 min; 200,000 tested, 0.28% active; Potency, µM (highest dose often 38.3 µM), without a hit: top-dose activity change, negative = inhibition, actives largely listed as inhibitors; AID 1379; also: nearly all actives have a fitted effect of over 60% in size
#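 Light output from Kinase-Glo luciferase with luciferin and 10 uM ATP in 50 mM imidazole pH 7.2, KCl, MgCl2, Tween 20, BSA; compound pin-delivered, 8-min ambient incubation, then luminescence read.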
# RORgamma inh = inhibitors of mouse ROR gamma transcriptional activity; Drosophila S2 Gal4-RORgamma UAS-luciferase reporter, 20 h; Potency, µM (doses to about 53.6 µM), inactives show top-dose activity change, negative = inhibition, usual class: inhibitors; 310,000 tested, 5.4% active; AID 2551; also: nearly all actives have a fitted effect of over 60% in size
# Target sequence (P51450 whole entry, looked up, the tested form may be a part): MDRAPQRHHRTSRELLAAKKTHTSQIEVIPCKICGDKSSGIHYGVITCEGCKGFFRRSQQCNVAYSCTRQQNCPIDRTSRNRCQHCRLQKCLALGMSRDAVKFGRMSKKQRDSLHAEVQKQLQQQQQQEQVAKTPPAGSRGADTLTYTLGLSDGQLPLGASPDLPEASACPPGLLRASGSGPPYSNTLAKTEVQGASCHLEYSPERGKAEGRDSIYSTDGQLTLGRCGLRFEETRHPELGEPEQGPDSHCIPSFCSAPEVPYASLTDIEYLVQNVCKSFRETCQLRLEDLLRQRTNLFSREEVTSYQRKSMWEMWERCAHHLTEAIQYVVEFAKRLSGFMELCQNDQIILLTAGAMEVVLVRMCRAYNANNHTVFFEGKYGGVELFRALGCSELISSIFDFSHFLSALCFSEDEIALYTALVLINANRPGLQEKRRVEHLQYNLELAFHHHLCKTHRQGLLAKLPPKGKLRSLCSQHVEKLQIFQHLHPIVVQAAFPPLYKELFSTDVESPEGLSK
#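 Drosophila Schneider cells stably carrying a metallothionein-driven Gal4 DBD–ROR gamma fusion and a UAS-Photinus luciferase reporter were exposed to compound for 1 hr, then induced with copper sulfate (700 uM final) for 20 hr at ambient temperature before luminescence reading.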
# * = called active by the depositor; ? = inconclusive; . = not tested or not shown; [ ] = dose if it differs, or a comment. Calls follow the shape of the dose curve; as a rule, active = well fitted curve in the direction sought with a large enough effect; inconclusive = small, poorly fitted or top-dose-only effect, or another doubt; inactive = no such curve, though single readings can be large; an effect the other way counts as inactive or inconclusive. % is scaled to controls: 0 for no effect and ±100 for the full control effect; potency is read from the fitted curve at half-maximal effect.
SMILES,Gal4-VP16 FLuc,Luc counter,RORgamma inh
CCOc1ccc2nc(N/C(N)=N/S(C)(=O)=O)nc(C)c2c1,6%,.,4%
Cc1cccc(/C=N/Nc2ccc3ccccc3n2)c1,6.3µM*,?,2.8µM*
CN(Cc1cccs1)C(=O)CSc1nnnn1C,10%,-1%,7%
Cc1cccc[n+]1CC(=O)/C=C1\N(C)c2ccccc2C1(C)C,6.3µM*,9%,?
CC(C)Oc1ccc(C(=O)NC(=S)Nc2ccc(CN3CCOCC3)cc2)cc1,13µM*,-4%,7.1µM*
CC1(C)SC2C(N3C(=O)C(c4ccccc4)NC3(C)C)C(=O)N2C1C(=O)O (stereo not given),-8%,-4%,7%
COc1ccc2[nH]cc(C(=O)CN3CC(C)CC(C)C3)c2c1 (stereo not given),3%,.,-11%
CCOC(=O)C1CCCN(c2ncnc3c2cnn3-c2ccc(Cl)cc2)C1 (stereo not given),-17%,2%,12%
O=C(CNC(=O)c1ccc(Br)cc1)N/N=C/c1ccc[nH]1,3%,2%,-4%
COCCNC(=S)Nc1ccc2nsnc2c1,28%,3%,-36%
Cn1c(/C=C/c2ccccc2)nc2ccccc21,7.1µM*,7.1µM*,10µM*
COc1cc(/C=C/[N+](=O)[O-])ccc1OCc1cccc(C(=O)O)c1,-21%[10 µM],-7%,7.1µM*
CCc1ccc(C(=O)NC(=S)NCc2cccnc2)cc1,?,.,-12%
Cc1ccc(-n2cc(C(=O)c3ccccc3O)cn2)cc1,?,?,11µM*
Cc1ccc(-n2nc3c(c2NC(=O)c2c(F)cccc2Cl)CS(=O)(=O)C3)cc1C,5%,.,3%
CN(C)CC(C)(C)CNC(=S)NCc1ccc2c(c1)OCO2,-15%,4%,-1%
CCOc1ccc(N2C(=O)CC(SCCN)C2=O)cc1 (stereo not given),?,-8%,?
Cc1ccc(-n2nnnc2-c2ccccc2)cc1,-4%,0%,13%
CCC(=O)OCC(=O)[C@@]1(OC(=O)CC)[C@@H](C)C[C@H]2[C@@H]3CCC4=CC(=O)C=C[C@]4(C)[C@@]3(F)[C@@H](O)C[C@@]21C,-4%,3%[39.9 µM],-24%
CCNC(=S)N1CCN(Cc2ccccc2)CC1,2%,0%,-8%
Cc1cc(OCCCCCn2ccnc2)cc(C)c1Cl,5%,2%,24%
FC(F)(F)c1cc(NC(=S)Nc2ccc3ccccc3c2)cc(C(F)(F)F)c1,14µM*,0%,?
Cc1ccc(N[C@H](c2ccccc2)c2ccc3cccnc3c2O)cc1,.,-1%[7.66 µM],.
Fc1cccc(NC(=S)NNc2c3ccccc3nc3ccccc23)c1,-12%,-19%,10%
CC(C)(C)c1ccc(/C=N/OCC(=O)NCc2ccc(F)cc2)cc1,-27%,1%,?
SMILES,Gal4-VP16 FLuc,Luc counter,RORgamma inh
CCn1cc(C(=O)O)c(=O)c2cc(F)c(N3CCN[C@@H](C)C3)c(F)c21,-1%[17 µM],0%[17.1 µM],-13%[16.9 µM]
Cc1ccccc1OCC(=O)NNC(=S)NC(=O)c1ccccc1[N+](=O)[O-],-24%,0%,-8%[10 µM]
Cc1ccc(-c2cc3c(nn2)-c2ccccc2C3=O)cc1,2µM*,.,1.1µM*
O=c1cnc2ccccc2n1Cc1ccc(Br)cc1,19%,.,?
Cc1ccc(N(C)S(=O)(=O)c2cccc(C(=O)Nc3nnc(C4CC4)s3)c2)cc1,-8%,1%,11µM*
CC1CCN(C(=O)c2cc(S(=O)(=O)N3CCCCC3)c[nH]2)CC1,-4%,.,-8%
COc1nc(C)ccc1-c1noc(-c2cccs2)n1,?,.,1.8µM*
CC(C)(C)c1ccc(OC2C(O)COC2/C=C/C#Cc2ccccc2)cc1 (stereo not given),15%[10 µM],.,12%[10 µM]
Nc1ccc2nc(-c3ccccn3)[nH]c2c1,?,11µM*,20µM*
O=C(Oc1cccc2cccnc12)c1cccc(-n2cnnn2)c1,-5%,2%,-12%
COc1ccc(-c2csc(N(CC3CCCO3)C(=O)c3ccco3)n2)cc1 (stereo not given),-2%,2%,4%
CCn1nc(C)c(Br)c1C(=O)Sc1ccccc1Cl,-20%,.,?
Cc1[nH][nH]c(=O)c1/C=N/N1CCOCC1,7%,-1%,2%
CCOC(=O)Cc1csc(NC(=S)NC(=O)c2cccc([N+](=O)[O-])c2)n1,?,-1%,11µM*
CCCCC(=O)Nc1ccc(C(=O)NNC(=S)NC(=O)c2ccccc2[N+](=O)[O-])cc1,-3%,-1%,12%
CN(C)C=Nc1ncc2c3ccccc3n(CCN(C)C)c2c1C#N,?,-9%,-25%
COc1cc2c(cc1NC(=O)COCC(=O)O)oc1ccccc12,-10%,.,2%
CC(=O)NC(c1ccc(F)cc1)c1cccnc1 (stereo not given),3%,-2%,-34%
CCOc1cc(/C=C/c2cc(C(=O)O)c3ccccc3n2)ccc1O,?,-3%,?
CCOC(=O)C1=C(Cc2ccc(OC)cc2)C(=O)c2ccccc2C1=O,?,14%,10µM*
CC(C)=CCC1=C(O)[C@](O)(CC=C(C)C)C(=O)C(C(=O)CC(C)C)=C1O,?,-1%,?
O=C(c1cccs1)N1CCN(c2ccccc2)CC1,?,-2%,-27%
CC(C)C(=O)N1CCN(c2ccc(NC(=O)c3ccc([N+](=O)[O-])o3)cc2Cl)CC1,5%[10 µM],0%,?
O=C(N/N=C\c1cc(Br)ccc1O)c1ccc(S(=O)(=O)N2CCCCC2)cc1,4µM*,-1%,3.5µM*
O=C(CN1CCCc2ccccc21)N/N=C/c1ccccc1O,0.32µM*,7%,0.25µM*
SMILES,Gal4-VP16 FLuc,Luc counter,RORgamma inh
CCC(=O)c1ccc(CCCCCC(=O)O)s1,-4%,-2%,-21%
COc1ccc(NC(=S)NC(C)c2ccncc2)cc1OC (stereo not given),2%,1%,4%
C/C(=C\C(=O)O)C(=O)Nc1nccs1,6%,-1%,-1%
CC(C)C(=O)NC(c1ccc(Cl)cc1Cl)c1ccc2cccnc2c1O (stereo not given),3.2µM*,.,4.5µM*
Cc1ccc(NC(=S)N2CCCC2)cc1Cl,?,.,16µM*
COc1ccc(C(=O)NC(=S)NNC(=O)c2ccc3ccccc3n2)cc1,-6%,.,6%
Cc1nn(CC2CC2)c(=O)n1-c1ccc(Cl)cc1,-24%,1%,-15%
CCCCOc1ccc(-c2ncc(N)cn2)cc1,4%,.,16%
COc1cccc(-c2c(C(=O)N/N=C/c3ccncc3)nnn2-c2nonc2N)c1,11%,.,17%
CC(C)OC(=O)C1=C2SCC(=O)N2C(N)=C(C#N)C1,-7%,2%,13µM*
CCOc1ccc(C(=O)Nc2ncccc2Cl)cc1,4%,-6%,17%
CC1(C)CC[C@]2(C(=O)O)CC[C@@]3(C)C(=CCC4[C@@]5(C)CCC(O)[C@@](C)(CO)C5CC[C@@]43C)C2C1 (stereo not given in full),-5%,-3%,-10%
COC(=O)c1ccc(CSc2ccc3nnc(-c4ccc(F)cc4)n3n2)o1,2%,2%,-1%
C/C(=N\NC(=O)CCC(=O)NCc1ccccc1)c1ccco1,-4%,.,-2%
CCOC(=O)CSc1ncnc2c(C(=O)OCC)c3n(c12)CCC3,-7%,-1%,35%
O=c1[nH]c2ccccc2c2ccccc12,8%,-1%,8%
